Results: ChEMBL document CHEMBL3988442, “University of Dundee, Small-Polar-MMV Screening Library” (2021)
For some assays here: Measured potencies and affinities stand elsewhere.

Columns and labels:
Design in all cases: scale not given: direction of the effect not stated beside the values
[1] = target: Protein translocase subunit SecA (Escherichia coli (strain K12)) (UniProt P10408); assay: Assay to Identify E. coli SecA ATPase Inhibitors; assay type: functional; details: 30 µM
[2] = target: T1, Ubiquitin-activating enzyme e1, putative (Leishmania donovani (strain BPK282A1)) (UniProt E9BSI1); assay: Leishmania donovani Ubiquitin Activating Enzyme (LdE1); assay type: functional; details: 30 µM
T1 sequence (whole entry): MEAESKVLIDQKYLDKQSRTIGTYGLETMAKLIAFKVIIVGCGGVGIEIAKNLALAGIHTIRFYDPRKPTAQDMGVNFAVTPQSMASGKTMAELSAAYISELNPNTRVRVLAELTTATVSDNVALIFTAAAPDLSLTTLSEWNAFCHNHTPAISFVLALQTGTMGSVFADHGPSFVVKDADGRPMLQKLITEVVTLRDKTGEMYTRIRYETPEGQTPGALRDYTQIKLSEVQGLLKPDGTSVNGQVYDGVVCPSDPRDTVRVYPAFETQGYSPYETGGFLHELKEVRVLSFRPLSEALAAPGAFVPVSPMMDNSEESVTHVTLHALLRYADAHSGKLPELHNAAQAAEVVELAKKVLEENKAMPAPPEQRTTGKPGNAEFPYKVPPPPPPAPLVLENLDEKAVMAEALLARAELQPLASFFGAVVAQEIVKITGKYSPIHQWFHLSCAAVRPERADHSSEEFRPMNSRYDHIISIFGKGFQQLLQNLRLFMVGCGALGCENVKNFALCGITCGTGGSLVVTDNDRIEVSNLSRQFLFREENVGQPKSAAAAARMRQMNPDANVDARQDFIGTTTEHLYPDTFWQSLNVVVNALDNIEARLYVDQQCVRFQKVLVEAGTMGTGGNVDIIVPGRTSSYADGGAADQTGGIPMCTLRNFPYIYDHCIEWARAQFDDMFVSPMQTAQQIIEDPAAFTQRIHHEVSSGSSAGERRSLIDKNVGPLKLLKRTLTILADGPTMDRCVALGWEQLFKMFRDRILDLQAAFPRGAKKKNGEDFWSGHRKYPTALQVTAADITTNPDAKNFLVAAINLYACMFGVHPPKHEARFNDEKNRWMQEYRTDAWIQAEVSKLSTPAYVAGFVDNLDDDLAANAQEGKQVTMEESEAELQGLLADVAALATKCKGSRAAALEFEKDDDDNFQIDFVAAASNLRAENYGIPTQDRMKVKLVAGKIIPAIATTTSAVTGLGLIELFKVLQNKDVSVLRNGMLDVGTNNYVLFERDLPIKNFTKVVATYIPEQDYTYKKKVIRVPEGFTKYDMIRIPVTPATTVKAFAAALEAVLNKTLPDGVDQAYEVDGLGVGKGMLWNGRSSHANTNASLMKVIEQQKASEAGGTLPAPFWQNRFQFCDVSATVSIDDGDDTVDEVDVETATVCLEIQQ

[3] = target: AMP-activated protein kinase, AMPK (Homo sapiens) (UniProt P54646+O43741+P54619+Q9UGJ0+Q9Y478+Q13131+Q9UGI9); assay: AMP-dependent Kinase enzyme assay. An in vitro enzyme assay that detects ADP turnover that is directly proportional to AMPK activity. This uses naive AMPK that is activated during the assay with MK-8722; assay type: functional; details: 30 µM
[4] = target: Sialic acid-binding Ig-like lectin 9 (Homo sapiens) (UniProt Q9Y336); assay: Hs-Siglec9 ALPHAscreen SOP 20170721; details: 10 µM
Trypanosoma cruzi = assay: Trypanosoma cruzi phosphomannomutase and mannose-1-phosphate guanylyltransferase assay; assay type: functional; details: 10 µM
[5] = target: T2, Arginase-2, mitochondrial (Homo sapiens) (UniProt P78540); assay: in vitro enzyme assay to detect the production of urea directly proportional to the activity of Arginase II; assay type: functional; details: 33.3 µM; further: in the data most compounds retested in dose-response had high values
T2 sequence (whole entry): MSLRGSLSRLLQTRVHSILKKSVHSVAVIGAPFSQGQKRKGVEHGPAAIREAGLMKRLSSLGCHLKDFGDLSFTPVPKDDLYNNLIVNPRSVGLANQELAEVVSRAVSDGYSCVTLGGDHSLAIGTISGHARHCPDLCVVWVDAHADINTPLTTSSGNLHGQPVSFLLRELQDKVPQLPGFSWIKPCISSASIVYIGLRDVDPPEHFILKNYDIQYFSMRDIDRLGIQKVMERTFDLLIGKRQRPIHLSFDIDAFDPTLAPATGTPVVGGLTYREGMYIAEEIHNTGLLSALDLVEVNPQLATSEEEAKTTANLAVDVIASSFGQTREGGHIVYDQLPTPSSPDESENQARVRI

[6] = target: T3, Proteasome subunit beta (Trypanosoma cruzi) (UniProt O96673); assay: Trypanosoma cruzi proteasome chymotrypsin-like activity (TcProtChymo) assay.; further: in the data most compounds retested in dose-response had high values; assay type: functional; details: 9.37 µM
T3 sequence (whole entry): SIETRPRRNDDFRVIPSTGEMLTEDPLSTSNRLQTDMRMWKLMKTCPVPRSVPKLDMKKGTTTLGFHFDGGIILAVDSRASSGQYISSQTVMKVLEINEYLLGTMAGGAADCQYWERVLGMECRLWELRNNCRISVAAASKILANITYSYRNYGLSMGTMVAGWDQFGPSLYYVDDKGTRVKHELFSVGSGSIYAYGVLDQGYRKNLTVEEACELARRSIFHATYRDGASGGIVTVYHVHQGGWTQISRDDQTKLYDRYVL

Homo sapiens = species on record: Homo sapiens; assay: To identify inhibition of the IFN signalling (Jak-Stat) pathway via expression of an eGFP reporter gene under the control of an IFN-stimulated response element (ISRE) containing MxA promoter.; assay type: functional; details: 30 µM
[7] = target: T4, Tyrosyl-tRNA synthetase, putative (Trypanosoma cruzi (strain CL Brener)) (UniProt Q4DSP6); assay: Trypanosoma cruzi tyrosyl tRNA synthetase (TcYRS) _High Tyrosine SOP; assay type: functional; details: 30 µM; further: in the data most compounds retested in dose-response had high values
T4 sequence (whole entry): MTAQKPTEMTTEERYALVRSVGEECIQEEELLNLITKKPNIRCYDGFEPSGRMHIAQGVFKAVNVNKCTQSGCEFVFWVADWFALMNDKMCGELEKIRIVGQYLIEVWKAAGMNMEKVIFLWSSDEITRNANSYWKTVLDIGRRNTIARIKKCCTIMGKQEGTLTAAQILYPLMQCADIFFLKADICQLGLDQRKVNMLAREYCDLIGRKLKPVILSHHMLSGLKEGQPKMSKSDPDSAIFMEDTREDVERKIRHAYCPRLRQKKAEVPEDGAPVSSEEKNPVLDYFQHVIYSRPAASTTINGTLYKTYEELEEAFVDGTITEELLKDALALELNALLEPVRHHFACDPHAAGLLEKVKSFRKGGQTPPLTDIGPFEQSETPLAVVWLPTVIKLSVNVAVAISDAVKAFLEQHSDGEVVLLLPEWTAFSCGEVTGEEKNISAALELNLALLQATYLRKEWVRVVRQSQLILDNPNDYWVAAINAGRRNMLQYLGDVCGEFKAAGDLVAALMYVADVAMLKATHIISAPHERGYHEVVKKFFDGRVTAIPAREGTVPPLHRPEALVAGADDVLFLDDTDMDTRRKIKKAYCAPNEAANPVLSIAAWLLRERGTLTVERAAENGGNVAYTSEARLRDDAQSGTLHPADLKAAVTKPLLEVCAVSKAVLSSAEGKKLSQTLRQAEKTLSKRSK

[8] = target: T4, Tyrosyl-tRNA synthetase, putative (Trypanosoma cruzi (strain CL Brener)); assay: Trypanosoma cruzi tyrosyl tRNA synthetase (TcYRS) SOP; assay type: functional; details: 30 µM
[9] = target: Chromo domain-containing protein 1 (Saccharomyces cerevisiae (strain ATCC 204508 / S288c) (Baker's yeast)) (UniProt P32657); assay: ScCHD-1 Enzyme Inhibition Assay; assay type: functional; details: 30 µM; further: in the data most compounds retested in dose-response had high values
Sequence of Chromo domain-containing protein 1 (Saccharomyces cerevisiae (strain ATCC 204508 / S288c) (Baker's yeast)) (P32657 whole entry, the tested form may be a part): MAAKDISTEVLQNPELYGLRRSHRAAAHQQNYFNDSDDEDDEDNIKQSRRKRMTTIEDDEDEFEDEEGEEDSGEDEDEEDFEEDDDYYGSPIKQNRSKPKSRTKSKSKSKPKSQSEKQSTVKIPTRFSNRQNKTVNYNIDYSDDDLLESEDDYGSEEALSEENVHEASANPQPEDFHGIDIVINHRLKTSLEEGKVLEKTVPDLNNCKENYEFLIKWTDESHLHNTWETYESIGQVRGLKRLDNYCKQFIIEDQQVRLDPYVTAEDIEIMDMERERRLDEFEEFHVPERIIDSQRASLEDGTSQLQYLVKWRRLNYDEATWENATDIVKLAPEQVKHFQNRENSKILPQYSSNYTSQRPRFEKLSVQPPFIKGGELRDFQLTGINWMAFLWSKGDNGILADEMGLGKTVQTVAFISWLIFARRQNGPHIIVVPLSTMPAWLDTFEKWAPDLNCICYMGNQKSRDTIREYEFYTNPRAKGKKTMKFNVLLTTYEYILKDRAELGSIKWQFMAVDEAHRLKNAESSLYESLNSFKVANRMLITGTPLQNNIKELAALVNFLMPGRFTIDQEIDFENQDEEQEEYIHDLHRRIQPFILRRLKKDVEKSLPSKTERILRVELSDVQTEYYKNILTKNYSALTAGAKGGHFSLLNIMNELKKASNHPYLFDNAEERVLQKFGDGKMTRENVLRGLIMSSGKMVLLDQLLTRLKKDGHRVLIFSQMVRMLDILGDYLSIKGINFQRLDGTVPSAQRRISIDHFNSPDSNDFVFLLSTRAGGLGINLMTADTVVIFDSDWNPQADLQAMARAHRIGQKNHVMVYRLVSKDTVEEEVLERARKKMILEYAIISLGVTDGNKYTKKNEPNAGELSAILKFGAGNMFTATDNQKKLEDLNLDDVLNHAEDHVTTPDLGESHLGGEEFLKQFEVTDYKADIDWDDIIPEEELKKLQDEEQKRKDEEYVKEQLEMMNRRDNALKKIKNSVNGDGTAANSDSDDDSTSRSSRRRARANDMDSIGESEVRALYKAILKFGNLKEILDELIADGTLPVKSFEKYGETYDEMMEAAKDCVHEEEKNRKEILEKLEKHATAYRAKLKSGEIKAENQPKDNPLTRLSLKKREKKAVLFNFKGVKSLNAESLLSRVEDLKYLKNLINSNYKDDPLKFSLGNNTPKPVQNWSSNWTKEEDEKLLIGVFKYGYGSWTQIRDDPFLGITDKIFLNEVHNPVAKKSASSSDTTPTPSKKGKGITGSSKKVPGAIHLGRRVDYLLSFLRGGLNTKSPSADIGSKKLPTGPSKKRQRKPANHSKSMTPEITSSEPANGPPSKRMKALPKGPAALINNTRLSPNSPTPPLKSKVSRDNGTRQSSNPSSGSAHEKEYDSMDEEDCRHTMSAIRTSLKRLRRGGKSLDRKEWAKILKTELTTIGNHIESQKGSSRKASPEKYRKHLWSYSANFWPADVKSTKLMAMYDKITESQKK

Sequence of Protein translocase subunit SecA (Escherichia coli (strain K12)) (P10408 whole entry): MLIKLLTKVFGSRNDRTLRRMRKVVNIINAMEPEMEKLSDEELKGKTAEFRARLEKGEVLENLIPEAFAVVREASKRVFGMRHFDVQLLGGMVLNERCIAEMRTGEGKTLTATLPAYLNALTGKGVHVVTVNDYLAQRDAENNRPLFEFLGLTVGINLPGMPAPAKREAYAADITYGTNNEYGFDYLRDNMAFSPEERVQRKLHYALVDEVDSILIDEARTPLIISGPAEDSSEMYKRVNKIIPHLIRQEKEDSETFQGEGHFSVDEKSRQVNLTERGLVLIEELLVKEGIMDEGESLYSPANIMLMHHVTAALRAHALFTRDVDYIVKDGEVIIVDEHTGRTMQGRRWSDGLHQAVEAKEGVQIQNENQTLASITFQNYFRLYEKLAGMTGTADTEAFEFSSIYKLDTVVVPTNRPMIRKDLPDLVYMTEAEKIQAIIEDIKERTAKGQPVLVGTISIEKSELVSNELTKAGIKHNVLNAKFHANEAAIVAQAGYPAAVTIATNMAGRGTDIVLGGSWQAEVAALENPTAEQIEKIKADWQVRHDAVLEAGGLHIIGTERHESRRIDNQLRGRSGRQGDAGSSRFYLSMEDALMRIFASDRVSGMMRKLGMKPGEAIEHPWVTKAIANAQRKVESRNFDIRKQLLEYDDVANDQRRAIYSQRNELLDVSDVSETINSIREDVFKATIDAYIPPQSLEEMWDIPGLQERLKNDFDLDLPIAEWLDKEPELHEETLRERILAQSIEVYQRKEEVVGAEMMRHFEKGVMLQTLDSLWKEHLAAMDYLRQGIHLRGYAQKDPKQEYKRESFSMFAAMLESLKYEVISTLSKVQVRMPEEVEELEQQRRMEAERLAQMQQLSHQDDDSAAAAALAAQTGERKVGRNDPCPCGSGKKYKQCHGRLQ
Sequence of Sialic acid-binding Ig-like lectin 9 (Homo sapiens) (Q9Y336 whole entry): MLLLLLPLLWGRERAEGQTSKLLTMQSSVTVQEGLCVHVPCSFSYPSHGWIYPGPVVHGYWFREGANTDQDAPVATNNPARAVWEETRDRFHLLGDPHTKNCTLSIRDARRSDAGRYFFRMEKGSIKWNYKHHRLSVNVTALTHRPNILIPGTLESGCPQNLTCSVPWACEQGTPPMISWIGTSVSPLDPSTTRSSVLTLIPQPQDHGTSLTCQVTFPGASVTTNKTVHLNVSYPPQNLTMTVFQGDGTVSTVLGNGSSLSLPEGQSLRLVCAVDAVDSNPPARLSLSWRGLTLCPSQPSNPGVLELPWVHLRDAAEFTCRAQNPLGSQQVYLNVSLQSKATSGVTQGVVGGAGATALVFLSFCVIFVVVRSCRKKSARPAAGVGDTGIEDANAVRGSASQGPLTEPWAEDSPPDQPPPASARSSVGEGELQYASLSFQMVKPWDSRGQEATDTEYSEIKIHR

Row | Structure (SMILES) | Percent Effect [1] [%] | Percent Effect [2] [%] | Percent Effect [3] [%] | Percent Effect [4] [%] | Percent Effect (Trypanosoma cruzi) [%] | Percent Effect [5] [%] | Percent Effect [6] [%] | Percent Effect (Homo sapiens) [%] | Percent Effect [7] [%] | Percent Effect [8] [%] | Percent Effect [9] [%]
1 | Cc1nn2c(N3CCC(O)CC3)cc(-c3ccccc3)nc2c1C | -3.77 | 5.48 | -0.844 | 1.98 | -3.57 | -3.99 | 11 | 16 | 5.21 | 13.6 | -5.15
2 | CCOC(=O)CCC(=O)NC(C)c1ccc(NC(=O)CC)cc1 (stereo unspecified) | -1.67 | 7.89 | 2.06 | -5.73 | -1.66 | 1.18 | 9.88 | 6.92 | 6.38 | 13 | -3.37
3 | CN(Cc1ccc(F)cc1)CC1(O)CCCN(CC(C)(C)C)C1=O (stereo unspecified) | -5.95 | -1.39 | -3.53 | -2.57 | 3.79 | 3.09 | -3.16 | 1.55 | -7.37 | -2.56 | 0.558
4 | CC(C)c1ccsc1C(=O)N1CCCN(Cc2cscn2)CC1 | -1.52 | 2.6 | -0.162 | -7.44 | 0.686 | -2.32 | 19.8 | 21.5 | 18.1 | 32.9 | -19.8
5 | Cn1cc(N2CC3(CCN(CC4CCOCC4)CC3)OCC2=O)cn1 | -1.91 | 9.33 | 1.65 | 6.72 | -0.197 | 2.99 | 19.8 | 17.2 | 4.23 | 12.8 | -4.82
6 | COCCN(C)C(=O)Nc1ccc2c(ccn2CCOC)c1 | -6.84 | 28.9 | -12.8 | 0.86 | 6.33 | -1.18 | -0.0959 | 1.75 | 4.25 | 13 | -17.1
7 | Cc1cccc(NS(=O)(=O)c2cc(C(=O)O)oc2C)c1Cl | -6.42 | 0 | 0.702 | 9.91 | 6.18 | -4.27 | 0.338 | 3.85 | 1.94 | 9.76 | -7.97
8 | O=C(CCc1ccccc1)C1CCCN(C(=O)c2ncc(F)cc2F)C1 (stereo unspecified) | -4.95 | 5.48 | 0.372 | -8.02 | -1.18 | 2.73 | 9.94 | 2.79 | 5.38 | 10 | -1.5
9 | Clc1cc(CN2CCCC2Cn2cncn2)c2ncccc2c1 (stereo unspecified) | -4.67 | 2.7 | -1.32 | -0.586 | -2.88 | -12.4 | 3.95 | -0.129 | 2.97 | 6.1 | -2.39
10 | CCN1CC2(CC1=O)CN(Cc1cnn(C)c1)CCN(C(C)=O)C2 (stereo unspecified) | -7.25 | 8.11 | 4.66 | -2.12 | -2.34 | -3.33 | 10.4 | -2.64 | 5.94 | 8.54 | 2.03
11 | COCCC(=O)N1CCc2cc(Cl)cc(Cl)c2C1 | -3.86 | -44.2 | 0.226 | 19.2 | 1.87 | 0 | 14 | -16.1 | -3.23 | -1.24 | 126
12 | CSC(C)(C)CNC(=O)NC1CCN(C)CC1 | -2.43 | 5.33 | -2.46 | 7.43 | 3.21 | 15.6 | 0 | 21.1 | 4.92 | 6.17 | -2.97
13 | CC(C)C(=O)NC1CCN(Cc2cccc3c2OCCO3)CC1 | -2.08 | -1.27 | 4.8 | 0.497 | -2.36 | 3.66 | -2.06 | 17.1 | 2.08 | -2.53 | -21.1
14 | CCc1nc(CN2CCCN(c3nc4ccccc4o3)CC2)no1 | 7.05 | 13 | -1.96 | 2.65 | -9.14 | -13.8 | 12.2 | 23.6 | 4.3 | 8.64 | -0.262
15 | Cc1noc(C)c1CNCC1CCCN1c1cccnn1 (stereo unspecified) | -6.8 | -5.2 | 5.72 | -3.1 | -4.02 | -3.16 | -2.83 | 6.36 | 1.91 | -2.35 | -1.61
16 | O=C(c1cccnc1-n1cncn1)N1CCc2ccccc2C1 | -1.58 | 16.2 | -4 | 13.4 | 4.25 | 1.91 | 8.1 | 4.11 | 5.82 | 9.76 | -2.56
